From PubChem BioAssay (EPA / NIEHS) come the findings set out here.

Results filed as inconclusive are left out. Activity calls are given as the source filed them. The calls were made as follows, unless noted: active = hit-call score of the fitted dose curve at least 0.9, where 1 is the maximum; inactive = score below 0.9.

A short description of test [1]: ATG_Sox_CIS: Attagene CIS-FACTORIAL HepG2 Assay for human SRY-box transcription factor (SOX) (AID 2282960). The conditions noted are these: HepG2 Attagene cis-factorial SOX reporter, mRNA; actives raise or lower the signal. Put shortly: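 Cells were transfected with reporter constructs under cis-regulatory promoters, then exposed to chemicals for 24 h. Reporter transcripts were quantified by fluorescence after RT-PCR and capillary electrophoresis; activity was fitted in both directions against DMSO.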

In test [2] the target is Transcription factor Sp1 (Homo sapiens) (UniProt P08047). Put plainly: ATG_Sp1_CIS: Attagene CIS-FACTORIAL HepG2 Assay for human Specificity Protein 1 (Sp1) (AID 2282961). The settings on record: HepG2 Sp1 cis-reporter transcription, actives raise or lower the signal. Put shortly: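 Measures mRNA induction of an Sp1-linked reporter in HepG2 cells 24 h post-dosing. Multiplexed reporters read by RT-PCR and capillary electrophoresis; DMSO serves as negative control and baseline.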

Test [3] can be described thus: ATG_SREBP_CIS: Attagene CIS-FACTORIAL HepG2 Assay for human Sterol Regulatory Element Binding (SREBP) (AID 2282962). The settings on record: HepG2 Attagene cis-factorial SREBP reporter, mRNA; actives raise or lower the signal. Put shortly:
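Readout: fluorescent reporter-transcript peaks resolved by capillary electrophoresis after RT-PCR. Cells were human HepG2 carrying transfected cis-promoter reporter constructs, dosed for 24 h. Gain or loss of signal was fitted against DMSO controls.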

For test [4], the target named is Signal transducer and activator of transcription 3 (Homo sapiens) (UniProt P40763). The test can be described thus: ATG_STAT3_CIS: Attagene CIS-FACTORIAL HepG2 Assay for human Signal Transducer and Activator of Transcription 3 (STAT3) (AID 2282963). The conditions noted are these: HepG2, Attagene cis-factorial STAT3 reporter transcription; actives raise or lower the signal. Put shortly: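 Uses human liver HepG2 transiently carrying cis-regulated reporter transcription units. Following 24 h dosing, reporter mRNA induction was detected by RT-PCR and capillary electrophoresis, analysed bidirectionally versus DMSO.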

Test [5] is described as follows: ATG_TCF_b_cat_CIS: Attagene CIS-FACTORIAL HepG2 Assay for human T-Cell-Factor with beta-catenin (TCF/b-cat) (AID 2282965). The settings on record: HepG2 TCF/beta-catenin cis-reporter transcription, actives raise or lower the signal. Put shortly:
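In this cis-format system, transfected HepG2 cells report endogenous transcription factor activity. Readout after 24 h exposure is reporter transcript abundance from RT-PCR and capillary electrophoresis, analysed for gain or loss of signal versus DMSO.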

Test [6] can be described thus: ATG_TAL_CIS: Attagene CIS-FACTORIAL HepG2 Assay for human TAL Basal Promoter (AID 2282966).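 Also: background control endpoint measuring basal TAL promoter reporter mRNA not a specific factor.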 The settings on record: HepG2 Attagene cis-factorial TAL promoter reporter; actives raise or lower the signal. Put shortly:
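HepG2, transient MRTU transfection, 24 h compound exposure; RNA → oligo(dT) RT → PCR → 6-FAM primer extension → HpaI digest → CE fluorescence. Bidirectional curve fit vs DMSO. Background-control readout.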

Test [7] can be described thus: ATG_TGFb_CIS: Attagene CIS-FACTORIAL HepG2 Assay for human Transforming Growth Factor (TGF) (AID 2282967). The settings on record: HepG2 Attagene CIS TGFb reporter, mRNA transcription; actives raise or lower the signal. Put shortly: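 Readout: fluorescently labeled reporter cDNA fragments resolved by capillary electrophoresis after RT-PCR. Transfected HepG2 cells dosed for 24 h; endogenous TF activity at TGFB1-linked cis element; gain or loss fitted relative to DMSO.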

The nature of test [8]: ATG_VDRE_CIS: Attagene CIS-FACTORIAL HepG2 Assay for human Vitamin D Receptor Element (VDRE) (AID 2282968). The settings on record: HepG2 VDRE cis-reporter transcription, actives raise or lower the signal. Put shortly:
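Transfected HepG2 reporter cells, chemical treatment 24 h. RNA isolated, cDNA amplified with reporter-specific primers, products analysed by capillary electrophoresis. Endpoint fitted in both directions versus DMSO.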

Test [9] deals with Steroid hormone receptor ERR1 (Homo sapiens) (UniProt P11474). The test can be described thus: ATG_ERRa_TRANS: Attagene TRANS-FACTORIAL HepG2 Assay for human Estrogen-Related Receptor alpha (ERRa) (AID 2282971; active = hit-call score of the fitted dose curve at least 0.9, where 1 is the maximum). The settings on record: HepG2 Attagene TRANS reporter, ERRa transactivation. Put shortly:
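Transfected HepG2, 24 h dosing, ERRa-Gal4 chimera driving GAL4-UAS reporter. Readout: reporter mRNA via RT-PCR plus capillary electrophoresis (fluorescence). Positive direction vs DMSO control.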

The target of test [10] is X-box-binding protein 1 (Homo sapiens) (UniProt P17861). Put plainly: ATG_Xbp1_CIS: Attagene CIS-FACTORIAL HepG2 Assay for human X-box Binding Protein 1 (XBP1) (AID 2282972). The conditions noted are these: HepG2 XBP1 cis-element reporter, Attagene multiplex; actives raise or lower the signal. In short, it runs like this:
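Read-out: fluorescent reporter mRNA fragments resolved by capillary electrophoresis after RT-PCR. Human HepG2 liver cells carried transfected cis-promoter reporter units and were exposed to chemicals for 24 hours. Gain or loss of signal fitted relative to DMSO baseline.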

Test [11] in a line: ATG_M_19_TRANS: Attagene TRANS-FACTORIAL HepG2 Assay for M19 Transcription Factor (Internal Marker) (AID 2282974; active = hit-call score of the fitted dose curve at least 0.9, where 1 is the maximum). The settings on record: HepG2 Attagene TRANS-FACTORIAL M19 internal marker reporter. Put shortly:
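After transfection of HepG2 with GAL4-UAS-driven reporter constructs, cells are dosed for 24 h. Total RNA is reverse-transcribed, reporter sequences PCR-amplified and labelled, then HpaI-digested and sized by capillary electrophoresis.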

Test [12] is described as follows: ATG_GAL4_TRANS: Attagene TRANS-FACTORIAL HepG2 Assay for GAL4 (Internal Marker) (AID 2282976; active = hit-call score of the fitted dose curve at least 0.9, where 1 is the maximum). The settings on record: HepG2 Attagene TRANS GAL4 internal marker reporter. Put shortly: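 RT-PCR/capillary electrophoresis readout of reporter mRNA. HepG2, transient MRTU transfection (GAL4-UAS reporters), 24 h compound exposure. Background-control endpoint, positive direction vs DMSO baseline.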

Test [13] deals with Oxysterols receptor LXR-beta (Homo sapiens) (UniProt P55055). Put plainly: ATG_LXRb_TRANS: Attagene TRANS-FACTORIAL HepG2 Assay for human Liver X Receptor beta (LXRb) (AID 2282981; active = hit-call score of the fitted dose curve at least 0.9, where 1 is the maximum). The settings on record: HepG2 Attagene TRANS GAL4-LXRb reporter, mRNA. Put shortly: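 Liver-derived HepG2 cells transfected with Gal4-responsive reporters were dosed for 24 h. Activation was scored as rise in reporter mRNA, by RT-PCR and capillary electrophoresis, above DMSO baseline.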

The nature of test [14]: ATG_TA_CIS: Attagene CIS-FACTORIAL HepG2 Assay for human TA Basal Promoter (AID 2282964). The conditions noted are these: HepG2 Attagene CIS-factorial TA basal promoter reporter; actives raise or lower the signal. In short, it runs like this:
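Transfected HepG2, 24 h compound exposure; RNA → RT-PCR → FAM primer extension → HpaI cut → CE fluorescence. Gain/loss-of-signal fitted against DMSO negative control. Background-control readout.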

The target in test [15] is Nuclear receptor subfamily 1 group I member 3 (Homo sapiens) (UniProt Q14994). Put plainly: ATG_CAR_TRANS: Attagene TRANS-FACTORIAL HepG2 Assay for human Constitutive Androstane Receptor (CAR) (AID 2282969; active = hit-call score of the fitted dose curve at least 0.9, where 1 is the maximum;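 also: activators raise reporter mRNA above DMSO so AC50 marks induction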). The conditions noted are these: HepG2 Attagene TRANS-FACTORIAL CAR reporter. In short, it runs like this: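 Steps: transient transfection of HepG2 with multiple GAL4-UAS reporter units; 24 h compound incubation; RNA isolation, RT-PCR, 6-FAM primer extension, HpaI digest; capillary electrophoresis. Gain-of-signal relative to DMSO negative control.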

In test [16] the target is Androgen receptor (Homo sapiens) (UniProt P10275). The test can be described thus: ATG_AR_TRANS: Attagene TRANS-FACTORIAL HepG2 Assay for human Androgen Receptor (AR) (AID 2282973; active = hit-call score of the fitted dose curve at least 0.9, where 1 is the maximum). The settings on record: HepG2 Attagene TRANS-FACTORIAL AR reporter transcription. Put shortly:
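Readout is reporter transcript abundance, quantified by fluorescent RT-PCR products separated on capillary electrophoresis. Human HepG2 liver cells carried transiently transfected NR-Gal4 chimera plus GAL4-UAS reporter constructs and were dosed for 24 h; activity scored upward versus DMSO.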

Test [17] has as its target Glucocorticoid receptor (Homo sapiens) (UniProt P04150). Put plainly: ATG_GR_TRANS: Attagene TRANS-FACTORIAL HepG2 Assay for human Glucocorticoid Receptor (GR) (AID 2282978; active = hit-call score of the fitted dose curve at least 0.9, where 1 is the maximum;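 also: activators score as hits since higher reporter transcript over DMSO is fitted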). The conditions noted are these: HepG2 Attagene TRANS GR reporter, mRNA transcription. Put shortly:
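Multiplexed TRANS reporter system, HepG2; 24 h exposure; RNA → oligo(dT) RT → reporter-specific PCR → 6-FAM primer extension → HpaI cut → CE fluorescence. Gain-of-signal vs DMSO.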

Test [18] concerns the target Oxysterols receptor LXR-alpha (Homo sapiens) (UniProt Q13133). The test can be described thus: ATG_LXRa_TRANS: Attagene TRANS-FACTORIAL HepG2 Assay for human Liver X Receptor alpha (LXRa) (AID 2282980; active = hit-call score of the fitted dose curve at least 0.9, where 1 is the maximum). The conditions noted are these: HepG2 Attagene TRANS reporter, LXRa transactivation. Put shortly:
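Read-out: reporter transcript levels by RT-PCR plus capillary electrophoresis, fluorescence intensity. Transiently transfected HepG2, exogenous NR-GAL4 chimera, GAL4-UAS reporters; 24 h compound exposure. Activity = increase over DMSO negative control.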

The target of test [19] is Bile acid receptor (Homo sapiens) (UniProt Q96RI1). The test can be described thus: ATG_FXR_TRANS: Attagene TRANS-FACTORIAL HepG2 Assay for Farnesoid X Receptor (FXR) (AID 2282979; active = hit-call score of the fitted dose curve at least 0.9, where 1 is the maximum;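 also: hits raise reporter mRNA above DMSO so AC50 marks FXR activation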). The settings on record: HepG2 Attagene TRANS FXR-GAL4 reporter transcription. In short, it runs like this: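 Read-out: fluorescent reporter transcripts quantified by capillary electrophoresis after RT-PCR of total RNA. Source cells were HepG2 transiently carrying chimeric NR-GAL4 plus GAL4-UAS reporter units, dosed 24 h. Activity fitted upward relative to DMSO baseline.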

Test [20] addresses Estrogen receptor (Homo sapiens) (UniProt P03372). Put plainly: ATG_ERa_TRANS: Attagene TRANS-FACTORIAL HepG2 Assay for human Estrogen Receptor alpha (ERa) (AID 2282970; active = hit-call score of the fitted dose curve at least 0.9, where 1 is the maximum). The conditions noted are these: HepG2 Attagene TRANS ERa GAL4 reporter, mRNA. In short, it runs like this:
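Reporter mRNA induction after 24 hours, detected by fluorescent RT-PCR and capillary electrophoresis, gives the read-out. Cells are HepG2 transiently transfected with GAL4-UAS reporter transcription units responding to chimeric NR-Gal4. Activity is taken as gain of signal over DMSO baseline.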

Sequence of X-box-binding protein 1 (Homo sapiens) (P17861 whole entry, looked up, the tested form may be a part): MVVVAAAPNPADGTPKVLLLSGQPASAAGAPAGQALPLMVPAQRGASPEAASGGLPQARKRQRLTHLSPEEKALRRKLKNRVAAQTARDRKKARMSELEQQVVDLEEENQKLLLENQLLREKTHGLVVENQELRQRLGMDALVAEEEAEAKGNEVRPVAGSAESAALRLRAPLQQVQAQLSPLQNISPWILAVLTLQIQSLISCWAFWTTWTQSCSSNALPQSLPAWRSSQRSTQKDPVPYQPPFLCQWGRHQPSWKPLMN
Sequence of Transcription factor Sp1 (Homo sapiens) (P08047 whole entry, looked up): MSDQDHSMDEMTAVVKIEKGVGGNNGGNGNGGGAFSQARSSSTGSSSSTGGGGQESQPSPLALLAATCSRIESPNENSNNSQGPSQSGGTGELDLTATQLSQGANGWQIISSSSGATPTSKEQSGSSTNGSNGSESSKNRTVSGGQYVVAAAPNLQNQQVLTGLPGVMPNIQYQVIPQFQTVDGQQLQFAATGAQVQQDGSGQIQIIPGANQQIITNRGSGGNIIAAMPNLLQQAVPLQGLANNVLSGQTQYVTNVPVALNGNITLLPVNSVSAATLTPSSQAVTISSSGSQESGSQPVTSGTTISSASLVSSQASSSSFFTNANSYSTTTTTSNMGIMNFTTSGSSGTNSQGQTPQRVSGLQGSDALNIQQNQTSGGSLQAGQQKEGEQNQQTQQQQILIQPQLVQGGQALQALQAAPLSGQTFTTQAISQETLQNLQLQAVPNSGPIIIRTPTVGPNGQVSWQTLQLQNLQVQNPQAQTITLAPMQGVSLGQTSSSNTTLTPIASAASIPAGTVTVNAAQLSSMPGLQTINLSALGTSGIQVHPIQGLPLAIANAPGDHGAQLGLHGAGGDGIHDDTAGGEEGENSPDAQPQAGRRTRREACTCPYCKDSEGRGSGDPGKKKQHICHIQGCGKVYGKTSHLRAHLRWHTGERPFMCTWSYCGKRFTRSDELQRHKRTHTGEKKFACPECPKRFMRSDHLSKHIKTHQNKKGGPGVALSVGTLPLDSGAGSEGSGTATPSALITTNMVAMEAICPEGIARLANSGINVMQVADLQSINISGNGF
Sequence of Oxysterols receptor LXR-beta (Homo sapiens) (P55055 whole entry, looked up, the tested form may be a part): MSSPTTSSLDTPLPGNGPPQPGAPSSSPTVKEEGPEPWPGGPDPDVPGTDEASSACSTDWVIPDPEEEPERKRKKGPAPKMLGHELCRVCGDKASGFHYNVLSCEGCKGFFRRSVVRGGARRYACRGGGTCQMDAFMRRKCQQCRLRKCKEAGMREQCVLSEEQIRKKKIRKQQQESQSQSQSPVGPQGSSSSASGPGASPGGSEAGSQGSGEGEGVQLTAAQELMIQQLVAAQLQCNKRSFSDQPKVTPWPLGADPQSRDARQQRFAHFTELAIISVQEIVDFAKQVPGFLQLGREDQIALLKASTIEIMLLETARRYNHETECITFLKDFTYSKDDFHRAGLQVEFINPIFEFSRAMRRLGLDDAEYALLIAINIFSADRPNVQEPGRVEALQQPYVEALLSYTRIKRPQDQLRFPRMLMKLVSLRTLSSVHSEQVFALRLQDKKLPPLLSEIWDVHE
Sequence of Steroid hormone receptor ERR1 (Homo sapiens) (P11474 whole entry, looked up, the tested form may be a part): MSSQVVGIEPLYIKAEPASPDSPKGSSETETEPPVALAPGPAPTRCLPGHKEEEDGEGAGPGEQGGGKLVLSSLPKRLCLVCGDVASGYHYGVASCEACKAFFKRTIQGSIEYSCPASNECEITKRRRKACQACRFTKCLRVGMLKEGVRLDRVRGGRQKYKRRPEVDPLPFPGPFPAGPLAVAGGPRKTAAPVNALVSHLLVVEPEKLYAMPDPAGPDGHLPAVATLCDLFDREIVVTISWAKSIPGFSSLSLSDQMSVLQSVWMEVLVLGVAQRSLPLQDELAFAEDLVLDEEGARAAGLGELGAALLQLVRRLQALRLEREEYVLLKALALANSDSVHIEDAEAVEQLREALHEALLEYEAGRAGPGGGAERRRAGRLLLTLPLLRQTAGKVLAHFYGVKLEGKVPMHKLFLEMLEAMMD
Sequence of Signal transducer and activator of transcription 3 (Homo sapiens) (P40763 whole entry, looked up): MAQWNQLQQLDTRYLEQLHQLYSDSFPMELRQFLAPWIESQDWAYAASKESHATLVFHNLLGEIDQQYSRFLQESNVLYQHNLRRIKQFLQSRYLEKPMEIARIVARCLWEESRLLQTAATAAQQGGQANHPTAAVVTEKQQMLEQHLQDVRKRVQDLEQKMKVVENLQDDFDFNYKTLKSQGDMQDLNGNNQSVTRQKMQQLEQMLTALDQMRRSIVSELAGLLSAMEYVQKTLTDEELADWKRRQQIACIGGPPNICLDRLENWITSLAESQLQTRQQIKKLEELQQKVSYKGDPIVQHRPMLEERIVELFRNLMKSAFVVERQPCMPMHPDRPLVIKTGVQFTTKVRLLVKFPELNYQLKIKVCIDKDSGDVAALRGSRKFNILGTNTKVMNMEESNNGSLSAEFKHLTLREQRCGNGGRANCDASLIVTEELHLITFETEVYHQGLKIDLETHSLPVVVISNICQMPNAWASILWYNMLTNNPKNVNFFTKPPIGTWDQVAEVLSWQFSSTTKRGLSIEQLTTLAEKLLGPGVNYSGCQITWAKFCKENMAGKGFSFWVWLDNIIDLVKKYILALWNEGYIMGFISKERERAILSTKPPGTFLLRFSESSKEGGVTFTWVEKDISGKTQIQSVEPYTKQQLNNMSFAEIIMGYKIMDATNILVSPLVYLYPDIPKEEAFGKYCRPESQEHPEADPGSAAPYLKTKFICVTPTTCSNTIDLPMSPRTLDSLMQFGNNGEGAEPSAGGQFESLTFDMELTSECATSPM
Sequence of Androgen receptor (Homo sapiens) (P10275 whole entry, looked up, the tested form may be a part): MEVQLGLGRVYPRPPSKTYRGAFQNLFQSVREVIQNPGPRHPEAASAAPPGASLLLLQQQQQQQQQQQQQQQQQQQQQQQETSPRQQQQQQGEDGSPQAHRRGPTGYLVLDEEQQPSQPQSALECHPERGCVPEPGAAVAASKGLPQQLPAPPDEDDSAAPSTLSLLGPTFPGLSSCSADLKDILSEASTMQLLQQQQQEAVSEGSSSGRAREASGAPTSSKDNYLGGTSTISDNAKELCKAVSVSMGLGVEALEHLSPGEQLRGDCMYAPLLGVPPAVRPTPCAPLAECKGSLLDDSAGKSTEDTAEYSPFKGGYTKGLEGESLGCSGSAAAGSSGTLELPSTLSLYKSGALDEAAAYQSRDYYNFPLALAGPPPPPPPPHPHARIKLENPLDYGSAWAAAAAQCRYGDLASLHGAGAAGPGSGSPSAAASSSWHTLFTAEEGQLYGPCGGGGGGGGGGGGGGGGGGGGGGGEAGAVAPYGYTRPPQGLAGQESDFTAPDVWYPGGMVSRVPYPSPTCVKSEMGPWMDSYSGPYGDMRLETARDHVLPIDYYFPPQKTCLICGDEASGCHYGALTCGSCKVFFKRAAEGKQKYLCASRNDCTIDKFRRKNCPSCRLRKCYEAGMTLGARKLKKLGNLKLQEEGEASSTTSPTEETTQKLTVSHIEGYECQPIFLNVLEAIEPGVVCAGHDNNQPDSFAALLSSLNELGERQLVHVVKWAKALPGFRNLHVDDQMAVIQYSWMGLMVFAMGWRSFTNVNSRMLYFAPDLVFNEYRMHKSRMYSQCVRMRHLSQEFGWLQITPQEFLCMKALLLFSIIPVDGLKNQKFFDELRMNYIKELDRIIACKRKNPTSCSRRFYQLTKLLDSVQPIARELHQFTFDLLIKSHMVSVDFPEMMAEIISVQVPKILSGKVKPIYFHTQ
Sequence of Oxysterols receptor LXR-alpha (Homo sapiens) (Q13133 whole entry, looked up, the tested form may be a part): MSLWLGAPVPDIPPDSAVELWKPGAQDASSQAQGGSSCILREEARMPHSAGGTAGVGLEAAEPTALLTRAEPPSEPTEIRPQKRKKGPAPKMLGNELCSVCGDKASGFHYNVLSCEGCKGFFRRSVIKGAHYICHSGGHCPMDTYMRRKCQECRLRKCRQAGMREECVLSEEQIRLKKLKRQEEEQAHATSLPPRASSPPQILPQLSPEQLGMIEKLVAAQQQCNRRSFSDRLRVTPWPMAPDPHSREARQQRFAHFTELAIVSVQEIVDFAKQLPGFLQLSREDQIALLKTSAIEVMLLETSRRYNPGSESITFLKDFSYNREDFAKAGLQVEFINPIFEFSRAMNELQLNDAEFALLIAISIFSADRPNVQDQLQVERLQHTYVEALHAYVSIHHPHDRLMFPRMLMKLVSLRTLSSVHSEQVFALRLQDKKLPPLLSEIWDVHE
Sequence of Glucocorticoid receptor (Homo sapiens) (P04150 whole entry, looked up): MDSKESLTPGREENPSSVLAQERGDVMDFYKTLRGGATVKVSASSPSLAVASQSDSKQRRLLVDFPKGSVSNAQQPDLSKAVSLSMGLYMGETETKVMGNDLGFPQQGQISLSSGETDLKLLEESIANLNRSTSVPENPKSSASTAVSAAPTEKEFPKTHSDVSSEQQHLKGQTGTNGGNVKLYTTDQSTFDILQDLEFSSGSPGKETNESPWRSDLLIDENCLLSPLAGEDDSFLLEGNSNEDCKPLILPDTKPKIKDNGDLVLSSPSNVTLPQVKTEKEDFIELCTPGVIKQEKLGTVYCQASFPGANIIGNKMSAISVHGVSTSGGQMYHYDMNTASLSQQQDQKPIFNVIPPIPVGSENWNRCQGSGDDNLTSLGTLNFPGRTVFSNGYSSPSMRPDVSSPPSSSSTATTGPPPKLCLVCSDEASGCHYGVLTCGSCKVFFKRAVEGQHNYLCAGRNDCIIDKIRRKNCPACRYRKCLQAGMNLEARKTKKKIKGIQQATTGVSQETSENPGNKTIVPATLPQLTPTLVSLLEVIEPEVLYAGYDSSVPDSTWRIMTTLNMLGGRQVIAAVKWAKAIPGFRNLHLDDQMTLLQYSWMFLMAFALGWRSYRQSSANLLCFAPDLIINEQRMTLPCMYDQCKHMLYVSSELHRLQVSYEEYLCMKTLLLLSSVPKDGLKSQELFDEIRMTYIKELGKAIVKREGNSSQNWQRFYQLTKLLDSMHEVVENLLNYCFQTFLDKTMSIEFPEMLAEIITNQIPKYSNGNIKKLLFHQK

Turning to `NNC(=S)NN`, the molecule was classed as inactive in test [1], in test [2], in test [3], in test [4], in [5] and in test [6]. For the same molecule, the call in [7], in test [8], in test [9], in [10], in test [11] and in test [12] was inactive. Besides, in [13], the call was inactive.
Take `CCC[CH2][Sn]([Cl])([Cl])[Cl]`: the molecule was called inactive in [1], in test [2], in [3], in test [4], in test [14] and in test [5]. The result in [6], in test [7], in test [9], in test [10], in test [11] and in test [12] was inactive.
On to `O=c1[nH]c(=O)[nH]c(=O)[nH]1`, for which the molecule was classed as inactive in test [1], in test [2], in test [3], in test [4], in test [5] and in [6]. Moreover, the call in test [7], in test [8], in test [15], in test [9], in [10] and in test [16] was inactive. Further, the molecule was called inactive in [11], in [12], in test [17], in test [18] and in test [13].
As for `COP(=O)(OC)O/C(=C\Cl)c1cc(Cl)c(Cl)cc1Cl`, the half-maximal activity concentration (AC50) (usually the midpoint of the concentration-response curve, whichever way the signal moves) is 44.3 µM (active) in test [1]; 26.9 µM (active) in [3]; 73.4 µM (active) in test [14]; 34.9 µM (active) in test [5]; 100 µM (active) in [6]. Further, the outcome in test [2], in [4], in [7], in test [10], in [16] and in test [11] was inactive. The molecule was called inactive in test [19].
Regarding `O=C(Cc1ccccc1)c1ccccc1`, the result in [1], in test [2], in test [3], in test [4], in [5] and in test [6] was inactive. The call in test [7], in test [8], in test [15], in test [10], in [11] and in [17] was inactive. Also, the half-maximal activity concentration (AC50) in test [20] is 22.7 µM (active).
On to `CCOC(=O)CP(=O)(OCC)OCC`, for which the molecule was called inactive in test [1], in test [2], in test [3], in test [4], in test [14] and in test [5]. Moreover, the molecule was called inactive in test [6], in test [7], in test [9], in test [10], in [11] and in test [12]. For the same molecule, the outcome in test [18] was inactive.
